Results taken from the supplement of paper PMC12669032.

What was measured:
Test in all cases: growth AUC relative to DMSO control (median of replicates) (fraction); higher = more growth (less inhibition), active = hit call of the paper
Conditions in all cases: 20 µM; 24 h;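 active = AUC reduced over 20% with Padj below 0.05 in at least 2 of 3 replicates; inactive = otherwise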
[1] = tested on: Akkermansia muciniphila
In short: (§1)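 Gut bacterial monocultures in mGAM were treated with 20 µM compound (1% DMSO) and grown anaerobically at 37 °C in round-bottom 96-well plates from OD600 0.05. OD600 was read hourly for 24 h, with the minimum OD set to 0. Area under the growth curve was normalised to the plate median of solvent-only wells, or to row and column medians on the industrial chemical plate. Each value is the median of three biological replicates, each grown on a separate day.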

[2] = tested on: Bacteroides caccae
In short: as §1

[3] = tested on: Bacteroides clarus
In short: as §1

[4] = tested on: Bacteroides dorei
In short: as §1

[5] = tested on: Bacteroides stercoris
In short: as §1

[6] = tested on: Bacteroides thetaiotaomicron
In short: as §1

[7] = tested on: Bacteroides uniformis
In short: as §1

[8] = tested on: Bifidobacterium longum subsp. longum
In short: as §1

[9] = tested on: Clostridium difficile
In short: as §1

[10] = tested on: Collinsella aerofaciens
In short: as §1

Measured: growth AUC

Oc1ccc(-c2ccccc2)cc1
inactive: [1] 0.809 | [2] 1.03 | [3] 0.948 | [4] 0.991 | [5] 0.815 | [6] 0.985 | [7] 0.957 | [8] 0.899 | [9] 1.03 | [10] 1

ClCC1C(CCl)C2(Cl)C(Cl)=C(Cl)C1(Cl)C2(Cl)Cl (stereo not given)
inactive: [1] 0.995 | [2] 0.971 | [3] 0.999 | [4] 0.972 | [5] 0.985 | [6] 0.994 | [7] 1.01 | [8] 1.02 | [9] 0.989 | [10] 0.962

CCOP(=S)(OCC)Oc1cc(C)nc(C(C)C)n1
inactive: [1] 1.04 | [2] 1.02 | [3] 1 | [4] 1.03 | [5] 0.972 | [6] 1.01 | [7] 1.02 | [8] 0.972 | [9] 1.02 | [10] 0.986

COP(=S)(OC)Oc1ccc([N+](=O)[O-])cc1
inactive: [1] 1.18 | [2] 0.898 | [3] 1.03 | [4] 0.888 | [5] 1.04 | [6] 0.975 | [7] 0.96 | [8] 1.03 | [9] 1.02 | [10] 0.955

CNC(=O)Oc1ccc(N(C)C)c(C)c1
inactive: [1] 1.05 | [2] 0.855 | [3] 1.01 | [4] 0.983 | [5] 1.41 | [6] 0.994 | [7] 1 | [8] 0.979 | [9] 0.99 | [10] 0.932

CN(C)NC(=O)CCC(=O)O
inactive: [1] 0.948 | [2] 1 | [3] 1.01 | [4] 1.04 | [5] 1.01 | [6] 0.998 | [7] 0.992 | [8] 1.01 | [9] 0.991 | [10] 1

CO/C=C(/C(=O)OC)c1ccccc1COc1cccc(C(F)(F)F)n1
inactive: [1] 0.949 | [2] 0.984 | [3] 0.945 | [4] 0.995 | [5] 0.91 | [6] 0.936 | [7] 0.927 | [8] 0.983 | [9] 1.01 | [10] 0.978

CC1(C(=O)Nc2ccc(O)c(Cl)c2Cl)CCCCC1
inactive: [1] 0.827 | [2] 0.986 | [3] 0.954 | [4] 0.995 | [5] 0.952 | [6] 0.94 | [7] 0.962 | [8] 0.978 | [9] 0.98 | [10] 0.995

Clc1ccccc1-c1nnc(-c2ccccc2Cl)nn1
inactive: [1] 0.748 | [2] 0.892 | [3] 0.969 | [4] 0.974 | [5] 1.25 | [6] 0.999 | [7] 0.974 | [8] 0.825 | [9] 0.997 | [10] 0.942

CNC1=C(c2cccc(C(F)(F)F)c2)C(=O)C(c2ccccc2)O1 (stereo not given)
inactive: [1] 0.993 | [2] 1.02 | [3] 0.953 | [4] 1.01 | [5] 1.01 | [6] 0.986 | [7] 0.972 | [8] 0.888 | [9] 1.08 | [10] 1.02

CCC(C)(C)C(=O)OC1=C(c2ccc(Cl)cc2Cl)C(=O)OC12CCCCC2
inactive: [1] 1.03 | [2] 1 | [3] 0.975 | [4] 0.976 | [5] 0.978 | [6] 0.946 | [7] 0.911 | [8] 0.99 | [9] 0.973 | [10] 0.987

ClC1=C(Cl)C2(Cl)[C@H]3[C@H]4O[C@H]4[C@H](Cl)[C@H]3C1(Cl)C2(Cl)Cl (single isomer, unassigned; isomer a)
inactive: [1] 1.05 | [2] 0.99 | [3] 0.989 | [4] 1 | [5] 0.778 | [6] 1.02 | [7] 0.991 | [8] 1.07 | [9] 0.998 | [10] 0.949

COP(=O)(OC)O/C(=C\Cl)c1ccc(Cl)cc1Cl
inactive: [1] 1.11 | [2] 0.975 | [3] 1.02 | [4] 1.03 | [5] 1.02 | [6] 0.969 | [7] 1.01 | [8] 1.02 | [9] 0.97 | [10] 0.997

Nc1cccc(Cl)c1Cl
inactive: [1] 0.928 | [2] 1.04 | [3] 1 | [4] 0.999 | [5] 1.18 | [6] 0.999 | [7] 1.02 | [8] 0.921 | [9] 0.999 | [10] 1.06

COc1cc(OC)n2nc(S(=O)(=O)Nc3c(Cl)ccc(C)c3Cl)nc2n1
inactive: [1] 1.05 | [2] 0.98 | [3] 0.962 | [4] 1.06 | [5] 0.969 | [6] 0.99 | [7] 0.964 | [8] 0.976 | [9] 1.08 | [10] 1.11

FC(F)C(F)(F)OCC(Cn1cncn1)c1ccc(Cl)cc1Cl (stereo not given)
inactive: [1] 0.949 | [2] 0.967 | [3] 0.921 | [4] 0.924 | [5] 0.957 | [6] 0.921 | [7] 0.957 | [8] 0.967 | [9] 0.985 | [10] 0.93

CCCCC(C#N)(Cn1cncn1)c1ccc(Cl)cc1 (stereo not given)
inactive: [1] 1.04 | [2] 1.02 | [3] 0.952 | [4] 0.98 | [5] 0.861 | [6] 0.984 | [7] 0.975 | [8] 1.04 | [9] 0.985 | [10] 0.959

COP(=S)(OC)Oc1ccc([N+](=O)[O-])c(C)c1
inactive: [1] 0.998 | [2] 0.992 | [3] 0.968 | [4] 0.984 | [5] 0.969 | [6] 0.99 | [7] 0.97 | [8] 1.04 | [9] 0.988 | [10] 0.952

NCP(=O)(O)O
inactive: [1] 1.04 | [2] 1.02 | [3] 1.03 | [4] 1.03 | [5] 1.17 | [6] 0.982 | [7] 1.02 | [8] 1.04 | [9] 1.06 | [10] 1.05

CCNc1nc(Cl)nc(NC(C)(C)C)n1
inactive: [1] 1.01 | [2] 0.987 | [3] 0.977 | [4] 0.978 | [5] 0.996 | [6] 0.967 | [7] 1 | [8] 1.01 | [9] 0.977 | [10] 0.971

c1nc[n]([Sn]([CH]2CCCCC2)([CH]2CCCCC2)[CH]2CCCCC2)n1
inactive: [1] 1.02 | [2] 0.997 | [3] 0.86 | [4] 0.939 | [5] 0.935 | [6] 0.955 | [7] 0.901 | [8] 0.506 | [9] 0.951 | [10] 0.814

COP(=S)(OC)Oc1ccc(S(C)(=O)=O)c(C)c1
inactive: [1] 0.98 | [2] 0.994 | [3] 1 | [4] 0.974 | [5] 1.04 | [6] 0.994 | [7] 0.964 | [8] 0.831 | [9] 0.985 | [10] 1.01

COC(=O)c1ccccc1S(=O)(=O)NC(=O)Nc1nc(C)cc(C)n1
inactive: [1] 1.07 | [2] 0.962 | [3] 0.988 | [4] 0.968 | [5] 0.859 | [6] 0.979 | [7] 1.02 | [8] 1.1 | [9] 1 | [10] 0.949

CCOP(=O)(OCC)O/C(=C\Cl)c1ccc(Cl)cc1Cl
inactive: [1] 0.854 | [2] 0.982 | [3] 0.952 | [4] 0.983 | [5] 0.956 | [6] 0.962 | [7] 0.942 | [8] 0.873 | [9] 1 | [10] 1

Cc1c(N)cccc1N
inactive: [1] 0.946 | [2] 0.969 | [3] 1.04 | [4] 1 | [5] 1.18 | [6] 0.992 | [7] 1 | [8] 1 | [9] 1 | [10] 1.04

CN(C)S(=O)(=O)N(SC(F)(Cl)Cl)c1ccccc1
inactive: [1] 1.13 | [2] 1.01 | [3] 1.03 | [4] 0.998 | [5] 1.2 | [6] 1.01 | [7] 1.03 | [8] 0.989 | [9] 1.01 | [10] 0.98

CC(C)(C)C(O)/C(=C/c1ccc(Cl)cc1Cl)n1cncn1 (mixture of isomers)
inactive: [1] 1 | [2] 0.869 | [3] 0.947 | [4] 0.854 | [5] 1.32 | [6] 0.88 | [7] 0.874 | [8] 1.02 | [9] 0.964 | [10] 1.03

c1ccc(-c2ccccc2)cc1
inactive: [1] 1.09 | [2] 0.985 | [3] 1.03 | [4] 0.967 | [5] 1.22 | [6] 0.969 | [7] 1.01 | [8] 1.03 | [9] 0.948 | [10] 0.963
